The panel holds about 79,000 compounds, 15% with a hit somewhere; the sample as a whole holds those more often. Activity calls are given as the source filed them. No stated cut-off is given here; in the data, active means growth inhibition above about 70%; inactive means the rest.
Assays:
[1] = NCI Yeast Anticancer Drug Screen. Data for the rad50 strain (AID 155);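 further: 0% = growth of vehicle-only cultures of the same strain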; conditions: S. cerevisiae rad50 strain growth inhibition; at 50.0 µM; active compounds read high
Procedure, shortened: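 DNA repair mutant yeast, compound exposure, growth read-out; inhibition is taken relative to vehicle.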

[2] = NCI Yeast Anticancer Drug Screen. Data for the mec2-1 strain (AID 157); conditions: S. cerevisiae mec2-1 strain, at 50.0 µM, active compounds read high
Procedure, shortened: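 Yeast mec2-1 mutant treated with compound. Readout: growth inhibition vs vehicle controls.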

[3] = NCI Yeast Anticancer Drug Screen. Data for the sgs1 mgt1 strain (AID 161);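 further: 0% = growth of cultures given vehicle only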; conditions: S. cerevisiae sgs1 mgt1 strain, at 50.0 µM, active compounds read high
Procedure, shortened: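 Test agents were incubated with a DNA-repair-mutant yeast strain. Growth was then read and compared against vehicle-treated controls.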

[4] = NCI Yeast Anticancer Drug Screen. Data for the cln2 rad14 strain (AID 165);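 further: 0% = growth equal to vehicle treated cultures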; conditions: S. cerevisiae cln2 rad14 strain, at 50.0 µM, active compounds read high
Procedure, shortened: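 cln2 rad14 yeast strain; compound exposure; growth inhibition read vs vehicle controls.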

[5] = NCI Yeast Anticancer Drug Screen. Data for the bub3 strain (AID 167); conditions: S. cerevisiae bub3 mutant strain, at 50.0 µM, active compounds read high
Procedure, shortened: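 In this screen, a yeast mutant lacking normal mitotic checkpoint function is challenged with compound. Relative growth versus vehicle gives the inhibition value.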

[6] = NCI Yeast Anticancer Drug Screen. Data for the mlh1 rad18 strain (AID 175); conditions: S. cerevisiae mlh1 rad18 strain growth inhibition; at 50.0 µM; active compounds read high
Procedure, shortened: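 Yeast w/ defined DNA-repair lesions; compound exposure; growth vs vehicle controls → % inhibition.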

Measured: growth inhibition

C[C@]12CC[C@@H](O)C[C@H]1[C@@H](O)C[C@@H]1[C@@H]2CC[C@]2(C)C(=O)CC[C@@H]12
inactive: [1] -17.4% | [2] -4.35% | [3] 3.05% | [4] -17.1% | [5] 25.7% | [6] -11.1%

CC1CN1P(=O)(N1CCCC1)N1CC1C (stereo unspecified)
inactive: [1] 5.25% | [2] 15.1% | [3] -20.3% | [4] 6.5% | [5] -1.5% | [6] 13.4%

CCC[As](=O)(O)Cc1ccccc1C
inactive: [1] 4.3% | [2] -5.4% | [3] 7.8% | [4] -1.3% | [5] 18% | [6] 22.1%

O=C(O)CCCc1ccc(N(CCCl)OCCCl)cc1
inactive: [1] -21.1% | [2] -3.3% | [3] 16.7% | [4] 10.2% | [5] 13.3% | [6] -0.25%

CO[C@@]12[C@@H]3N[C@@H]3CN1C1=C(C(=O)C(NCCC#N)=C(C)C1=O)[C@@H]2COC(N)=O
inactive: [1] -15.8% | [2] 13.2% | [3] -13.1% | [4] 10.6% | [5] -5.3% | [6] 55.6%

CCCCCCCC(=O)[O-].N.N.N.N.N.[Co+3].[O-][Cl+3]([O-])([O-])[O-]
inactive: [1] -16.1% | [2] 20.2% | [3] -46.8% | [4] 9.1% | [5] -10.7% | [6] -13.3%

CC(C)(C)C(=O)CP(=O)(O)O (tested in a mixture with another compound)
inactive: [1] 24.1% | [2] -4.45% | [3] 1.5% | [4] 14.7% | [5] 10.2% | [6] 15.3%

Cc1ccc(O)cc1Cl
inactive: [1] -17.8% | [2] -39% | [3] -20.6% | [4] -7.65% | [5] -31.9% | [6] 1.75%

CC(CO)[N+](=O)[O-] (stereo unspecified)
inactive: [1] 0.75% | [2] 1.15% | [3] -5.05% | [4] -15.2% | [5] 1.5% | [6] 1%

O=C(O)Cc1ccc(O)c(O)c1.[Pt].c1ccc([PH+](c2ccccc2)c2ccccc2)cc1.c1ccc([PH+](c2ccccc2)c2ccccc2)cc1
inactive: [1] 43.2% | [2] 33.9% | [3] 37.8% | [4] 42.5% | [5] 26.5% | [6] 63.9%

NS(=O)(=O)c1ccc(N=Nc2ccc([As](=O)(O)O)cc2)cc1
inactive: [1] 43% | [2] 6.6% | [3] 18.6% | [4] 19.2% | [5] 3.45% | [6] 19.9%

ClCc1ccccc1
inactive: [1] 40% | [2] 8.8% | [3] 4.9% | [4] -19.7% | [5] 30.6% | [6] 22.5%

NC(=O)C[N+](=O)[O-]
inactive: [1] -16.9% | [2] 17% | [3] -11.4% | [4] 11% | [5] -2.35% | [6] -2.2%

CCCCCCCCCCOP(OCCCCCCCCCC)Oc1ccccc1
inactive: [1] 47.1% | [2] -4.9% | [3] 2.1% | [4] 10.5% | [5] 0.45% | [6] 7.45%

CNC(=O)C(Cl)Cl
inactive: [1] 12.8% | [2] 4.85% | [3] 11.7% | [4] 0.95% | [5] -8.1% | [6] 6.15%

c1cc2c(cc1NC1=NCCO1)CCC2
inactive: [1] 3.65% | [2] 4.65% | [3] 2.75% | [4] -31.6% | [5] 8.6% | [6] -0.65%

COC(=O)C1=CO[C@@H](C)[C@@H]2CN3CCc4c([nH]c5cc(OC)ccc45)[C@@H]3C[C@H]12
inactive: [1] -0.2% | [2] -28.9% | [3] -11.1% | [4] -2.9% | [5] -27% | [6] -19.2%

Clc1ccc(N2CCN(c3ccc(Cl)cc3)CC2)cc1
inactive: [1] -20.1% | [2] 1.45% | [3] -6.75% | [4] 1.25% | [5] -6.9% | [6] 6.05%

c1ccc(CN2C3c4ccccc4C2c2ccccc23)cc1
inactive: [1] -0.15% | [2] -2.2% | [3] -4% | [4] -12.3% | [5] -2.8% | [6] 3%

CCC1C(=O)NC(=O)N(c2ccccc2)C1=O (stereo unspecified)
inactive: [1] 13.7% | [2] -8.3% | [3] -3.25% | [4] -39.4% | [5] 3.1% | [6] -6%

O=[As](O)(O)c1ccc(N=Nc2ccccc2)cc1
inactive: [1] -4.25% | [2] -14.2% | [3] -6.05% | [4] -19.9% | [5] 5.75% | [6] -17.2%

CC(=O)Nc1ccc(-c2ccccc2)cc1
inactive: [1] 39.7% | [2] 24.8% | [3] 46.6% | [4] 17.9% | [5] -0.5% | [6] 32.9%

Cc1ccccc1.[C-]#[O+].[C-]#[O+].[C-]#[O+].[W]
inactive: [1] -11.5% | [2] -1.2% | [3] 2% | [4] 28.2% | [5] 24.9% | [6] -8.05%

CCOP(=O)(CCN(C)C)OCC
inactive: [1] -6.45% | [2] 3.55% | [3] -4.4% | [4] -27.7% | [5] -7.9% | [6] -0.45%

CO[C@H]1C=CC2=CCN3CCC4=C(CC(=O)OC4)[C@]23C1
inactive: [1] -9.3% | [2] -18.9% | [3] -3.6% | [4] 1.8% | [5] -21.9% | [6] -15.4%

Cc1ccc(P(=O)(O)O)cc1
inactive: [1] -10.9% | [2] -15.9% | [3] 12.1% | [4] 2.6% | [5] -2.2% | [6] -14.8%

C=CCNC(=O)C(Br)C(C)C (stereo unspecified)
inactive: [1] -9.8% | [2] -40.8% | [3] -10.6% | [4] 22.9% | [5] -26.9% | [6] -8.2%

COc1ccc2c(c1)C13CCCCC1C(C2)[N+](C)([O-])CC3 (stereo unspecified)
inactive: [1] -6.8% | [2] -19.1% | [3] 6.35% | [4] -38.1% | [5] -10.9% | [6] 4.95%

CCN1CCC2OCOC2C1 (stereo unspecified)
inactive: [1] 8.5% | [2] 2.85% | [3] 2.9% | [4] 0.5% | [5] -0.05% | [6] 33.6%

c1ccc2c(c1)ccc1sc3c([n+]12)CCC3
inactive: [1] -0.9% | [2] -5.65% | [3] -18.2% | [4] -14.5% | [5] 2.4% | [6] -5.3%

O=C(Nc1c(Cl)cc([N+](=O)[O-])cc1Cl)C(=O)C1C(=O)NC(=S)NC1=O
inactive: [1] 11.9% | [2] -28.4% | [3] -12.1% | [4] 7.65% | [5] 10.6% | [6] -5.9%

OCCCN=Cc1ccccc1O.OCCCN=Cc1ccccc1O.[Cu]
inactive: [1] 38% | [2] -9.5% | [3] 22.2% | [4] -32.1% | [5] 0.35% | [6] 15.6%

O=C1NC(=S)NC(=O)C1=Cc1ccncc1
inactive: [1] -19% | [2] -46.9% | [3] -7.7% | [4] 9.55% | [5] -26.9% | [6] -10.3%

NC(Cc1c[nH]c2cc([N+](=O)[O-])ccc12)C(=O)O (stereo unspecified)
inactive: [1] 13.8% | [2] 2.15% | [3] -33.9% | [4] -7.45% | [5] -43% | [6] -0.25%

C=C(Nc1nc2ccc(C)cc2s1)C(=O)C(CC)C(=O)C(CC)CC1C(=O)NC(=O)NC1=O (stereo unspecified)
inactive: [1] -23.4% | [2] -13.6% | [3] 4.35% | [4] -31.8% | [5] -32.6% | [6] -0.2%

CCC(O)C[As](=O)(O)c1ccccc1OC (stereo unspecified)
inactive: [1] 5.75% | [2] 20.2% | [3] 2% | [4] -1.6% | [5] 18.1% | [6] -1.65%

CN(C)NP(=O)(c1ccccc1)c1ccccc1
inactive: [1] 0.05% | [2] -3.05% | [3] -4.45% | [4] -10.5% | [5] 7.75% | [6] -2.9%

S=C([SH2+])[SH2+].S=C([SH2+])[SH2+].[Pt+2].c1ccc(C[P+](c2ccccc2)(c2ccccc2)c2ccccc2)cc1
inactive: [1] 44.7% | [2] 3.45% | [3] 36.2% | [4] -16.6% | [5] 3.6% | [6] -0.1%

CCCC[S][Hg][I]
active: [1] 92.5% | [2] 98.7% | [3] 97.9% | [5] 99.1% | [6] 98.8%
inactive: [4] 38.9%

COc1ccc2c(c1)CCC1C2CCC2(C)C1CCC21CCNP(=O)(N(CCCl)CCCl)O1 (stereo unspecified)
inactive: [2] 31.4% | [4] 23.3% | [5] 22.4% | [6] 38.7%
active: [1] 72% | [3] 72.2%

CC(Cc1ccc(Cl)cc1Cl)NO (stereo unspecified)
inactive: [1] 15.7% | [2] -12.2% | [3] -15.9% | [4] -25.6% | [5] -43.2% | [6] -2.15%
